The list is not random: actives were taken first. Their share in the collection is about 7.3%.
AmpC inh no detg – qHTS Inhibitors of AmpC Beta-Lactamase (assay without detergent) | AmpC nitrocefin hydrolysis, absorbance 480 nm, 0.0001% Triton | P00811 | Potency, µM (top dose mostly 57.1 µM), for the others: at the highest dose activity change, negative = inhibition, most hits filed as inhibitors | 330,000 tested, 0.52% active;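 note: potency is the fitted concentration of half-maximal effect; plate controls were no compound for no effect and no enzyme for full effect; nearly all actives have a fitted effect of over 20% in size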
Target sequence (P00811 whole entry, looked up): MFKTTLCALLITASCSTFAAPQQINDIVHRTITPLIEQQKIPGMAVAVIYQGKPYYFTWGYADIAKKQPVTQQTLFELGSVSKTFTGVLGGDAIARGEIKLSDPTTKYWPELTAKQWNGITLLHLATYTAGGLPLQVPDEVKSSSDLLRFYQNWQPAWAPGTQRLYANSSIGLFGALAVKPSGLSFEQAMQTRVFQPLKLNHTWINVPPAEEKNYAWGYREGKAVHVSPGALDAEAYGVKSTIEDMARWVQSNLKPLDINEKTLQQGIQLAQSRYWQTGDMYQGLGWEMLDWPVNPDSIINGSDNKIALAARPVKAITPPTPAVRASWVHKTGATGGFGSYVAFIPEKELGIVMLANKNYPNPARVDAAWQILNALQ
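20 mM phosphate pH 7.0 + 0.01% (detergent screen) or 0.0001% Triton X-100; 5.3 nM AmpC reagent; cpd preinc 15 min RT; nitrocefin (800 uM stock) to start; A480 q20 s × 4 min; Activity was normalised to no-enzyme and no-compound control wells.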
AmpC inh detg – qHTS Inhibitors of AmpC Beta-Lactamase (assay with detergent); AmpC hydrolysis of nitrocefin, absorbance 480 nm, 0.01% Triton; Potency, µM (highest dose often 114 µM), for the others: top-dose activity change, negative = inhibition, most hits filed as inhibitors; 370,000 tested, 0.041% active; P00811; AID 485294, 2010;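 note: potency is the fitted concentration of half-maximal effect; 0% = no-compound wells and -100% = no-enzyme wells; nearly all actives have a fitted effect of over 25% in size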
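AmpC (5.3 nM in the dispensed reagent) in 20 mM phosphate pH 7.0 with 0.01% (detergent screen) or 0.0001% Triton X-100 was preincubated with compounds for 15 min at room temperature. Nitrocefin was then added from an 800 uM solution, and hydrolysis was followed at 480 nm.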
HCV inh – qHTS Assay for Inhibitors of Hepatitis C Virus (HCV). Huh7.5.1 HCVcc-Cre infection, luciferase reporter, 44 h. Potency, µM (highest dose often 41.8 µM), inactives show at the top dose activity change, negative = inhibition, most hits filed as inhibitors. 340,000 tested, 3.4% active; note: potency is the fitted concentration of half-maximal effect
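Seed cells (1,000/well) for 4 h; treat with compound and infect with HCVcc-Cre, moi about 0.5. Incubate 44 h, then detect luciferase activity.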
FMDV inh – High Throughput Screening for Foot and Mouth Disease Virus Antivirals; FMDV antiviral cell-based qHTS; Potency, µM (top dose mostly 57.9 µM), for inactives: top-dose activity change, negative = inhibition, actives largely listed as inhibitors; 410,000 tested, 1.2% active; calls by dose curve; tested in HEK293T cells; note: read-out not given here; potency is the fitted concentration of half-maximal effect; nearly all actives have a fitted effect of over 45% in size
HCMV inh – qHTS Assay for inhibitors of the human cytomegalovirus (HCMV); HFF cells, HCMV-luciferase reporter, 72 h; hits give low values; activity change, negative = inhibition, % at 57.5 µM; 410,000 tested, 4.5% active; in the data active = activity change below about -60%; inconclusive = no clear call, values can overlap the other calls; inactive = above about -39%
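Luciferase read-out from HCMV-luciferase-infected HFFs (MOI 1 PFU/cell) 72 h post infection at 37C; compounds added after 16 h cell attachment; activity normalized between buffer-only basal and Salinomycin (10uM) inhibitor controls.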
* hit, by the source's call; [ ] = remark or other dose. Unless noted, calls come from the whole dose curve; as a rule, active = well fitted curve in the direction sought with a large enough effect; inconclusive = small, poorly fitted or top-dose-only effect, or another doubt; inactive = no such curve, though single readings can be large; an effect the other way counts as inactive or inconclusive. Unless noted, % is set by controls: 0 for no effect and ±100 for the full control effect.

Results for COc1ccc([C@@H]2[C@@H]3C(=O)N(C(C)(C)C)C(=O)[C@@H]3[C@]3(C)C(=O)N(c4cccc(Cl)c4)C(=O)N23)cc1 ?
AmpC inh no detg: 148%; AmpC inh detg: -3%; HCV inh: 5%; FMDV inh: 2%; HCMV inh: -71*

How did O=C1C(Nc2ccc(O)cc2)=C/C(=N/S(=O)(=O)c2cccs2)c2ccccc21 do in these assays?
AmpC inh no detg: -33%[11.4 µM]; AmpC inh detg: inconclusive; HCV inh: 3.5µM*; FMDV inh: 13µM*; HCMV inh: -99*

How did C=C(C)c1cccc(C(C)(C)NC(=O)Nc2ccc(C)cn2)c1 do in these assays?
AmpC inh no detg: -2%; AmpC inh detg: -8%; HCV inh: 8.9µM*; FMDV inh: -21%; HCMV inh: -39

How did COc1ccc2c(C#N)c3ccccn3c2c1 do in these assays?
AmpC inh no detg: -15%; AmpC inh detg: -1%; HCV inh: 3.2µM*; FMDV inh: 20%; HCMV inh: inconclusive

Results for COc1ccccc1CNC(=O)CNC(=O)c1ccc(Br)o1 ?
AmpC inh no detg: -1%; AmpC inh detg: -9%; HCV inh: 5%; FMDV inh: 31%; HCMV inh: inconclusive

How did CC(=O)NC(=S)Nc1ccc(NC(=S)NC(=O)c2cccs2)cc1 do in these assays?
AmpC inh no detg: 10%; AmpC inh detg: -3%; HCV inh: -5%; FMDV inh: 0%; HCMV inh: 9

How did CCOc1ccccc1C(=O)Nc1ccc2nc3c(c(Nc4ccc(OC)c(OC)c4)c2c1)CCCC3 do in these assays?
AmpC inh detg: 2%; FMDV inh: inconclusive; HCMV inh: -103*

How did CCCCCCSc1cccc(-c2nc3cc(C)ccn3c2NCc2ccccc2)c1 do in these assays?
AmpC inh no detg: 11%; AmpC inh detg: 2%; HCV inh: -21%; FMDV inh: -25%; HCMV inh: 55

How did C[C@H](CO)N1C[C@H](C)[C@@H](CN(C)Cc2ccc3c(c2)OCO3)Oc2c(NC(=O)Cc3ccccc3)cccc2C1=O do in these assays?
AmpC inh no detg: 214%; HCV inh: inconclusive; FMDV inh: 40%; HCMV inh: inconclusive

How did COc1ccc(S(=O)(=O)N2CCCCC2)cc1NC(=O)CN(C)C1CCCCC1 do in these assays?
AmpC inh no detg: 9%; AmpC inh detg: -14%; HCV inh: 11µM*; FMDV inh: 16%; HCMV inh: -38

How did O=C1CCC[C@H]2[C@@H](Cc3ccccc3)[C@H](NCc3cccs3)CC[C@]23CCCN13 do in these assays?
HCMV inh: 20

How did CCC1CN(C(=O)N2CCC(C(=O)NCc3ccccc3OC)CC2)c2ccccc2O1 (stereo not drawn) do in these assays?
AmpC inh no detg: 152%; AmpC inh detg: -2%; HCV inh: 16µM*; FMDV inh: -15%; HCMV inh: -12

How did Cc1ccc(S(=O)(=O)N2CCCC2C(=O)Nc2ccc(Br)cc2)cc1 (stereo not drawn) do in these assays?
AmpC inh detg: 5%; FMDV inh: -19%; HCMV inh: -61*

What do the screens show for `O=C(Nc1ccc(N2CCOCC2)cc1)Nc1ccc2nc(-c3ccco3)c(-c3ccco3)nc2c1`?
AmpC inh no detg: 121%; AmpC inh detg: -9%; HCV inh: 6.3µM*; FMDV inh: 0%; HCMV inh: -60*

What do the screens show for `[O-][n+]1nc2ccccc2c2ccccc21`?
HCV inh: -14%; FMDV inh: 0%; HCMV inh: inconclusive

Results for COc1cc(NC(=O)c2cc([N+](=O)[O-])ccc2NC(=O)CNC2CCCCC2C)cc(OC)c1 (stereo not drawn) ?
AmpC inh no detg: -34%; AmpC inh detg: -3%; HCV inh: 6.3µM*; FMDV inh: -24%; HCMV inh: -3

What do the screens show for `S=C(Nc1ccccc1)Nc1ccccn1`?
FMDV inh: 51%; HCMV inh: 31

How did CCCCn1c(O)c(C(CC)=NCc2cc(OC)cc(OC)c2)c(=O)[nH]c1=O do in these assays?
AmpC inh no detg: -10%; AmpC inh detg: -4%; HCV inh: 13µM*; FMDV inh: inconclusive; HCMV inh: -8

What do the screens show for `COc1ccc(C(C)(O)c2nc(-c3ccccc3)cs2)cc1` (stereo not drawn)?
FMDV inh: -17%; HCMV inh: -78*

What do the screens show for `CCCCN1CC(COCc2ccccc2)Oc2cccc(Oc3ccccc3)c2S1(=O)=O` (stereo not drawn)?
HCV inh: 2.5µM*; FMDV inh: 14%; HCMV inh: 1

Results for CCn1c(=O)c2cc(C(=O)N(C)c3cc(Cl)c(OC)cc3OC)sc2c2ccccc21 ?
AmpC inh detg: 18%; FMDV inh: -21%; HCMV inh: 2

What do the screens show for `CCOC(=O)c1nn(-c2ccc(C)c(C)c2)c(=O)c2c(N)scc12`?
AmpC inh no detg: -43%; AmpC inh detg: 1%; HCV inh: 6.3µM*; FMDV inh: -19%; HCMV inh: -21

What do the screens show for `Cc1nn(CC(=O)N2CCC(C)CC2)c(=O)c2nn(-c3ccccc3)c(C)c12`?
AmpC inh no detg: -6%; AmpC inh detg: -1%; HCV inh: 16%; FMDV inh: -6%; HCMV inh: -39

How did CC(=O)c1ccc(NC(=O)c2ccc(S(=O)(=O)N3CCCC3)cc2)cc1 do in these assays?
AmpC inh no detg: -39%; AmpC inh detg: -4%; HCV inh: -7%; FMDV inh: -23%; HCMV inh: -11

What do the screens show for `CC1CCCN(CCC(=O)Nc2ccc(F)c(F)c2)C1` (stereo not drawn)?
AmpC inh no detg: -10%; AmpC inh detg: inconclusive; HCV inh: 2%; FMDV inh: 12%; HCMV inh: -3

Results for O=C(CCl)Nc1ccccc1Sc1ccccc1 ?
AmpC inh no detg: -18%; AmpC inh detg: -7%; HCV inh: 14%; FMDV inh: inconclusive; HCMV inh: -11

Results for CCn1nc(C)c(CN2CCc3c([nH]c4ccccc34)C2c2ccc(F)c(OC)c2)c1C (stereo not drawn) ?
AmpC inh no detg: 97%; AmpC inh detg: 11%; HCV inh: inconclusive; FMDV inh: -9%; HCMV inh: -76*

What do the screens show for `COc1ccc(-c2cc(C(=O)N/N=C/c3sccc3C)c3ccccc3n2)c(OC)c1`?
AmpC inh no detg: 27%; AmpC inh detg: -10%; HCV inh: inconclusive; FMDV inh: -8%; HCMV inh: -63*

How did Cc1ccccc1NC(=S)NCCc1c[nH]c2ccccc12 do in these assays?
AmpC inh no detg: -21%; AmpC inh detg: 6%; HCV inh: -3%; FMDV inh: 38%; HCMV inh: -17

How did Cc1ccc(-n2c(C)c([N+](=O)[O-])c3ccc(O)cc32)cc1 do in these assays?
AmpC inh no detg: 1%; AmpC inh detg: 2%; HCMV inh: inconclusive

What do the screens show for `CCOC(=O)[C@]12Cc3cc(C)ccc3[C@H]1N(C1CCCCC1)C(=O)c1cc(OC)ccc12`?
FMDV inh: 3.5µM*; HCMV inh: -104*

Screening results: PubChem BioAssay, National Center for Advancing Translational Sciences (NCATS)
